Records with an inconclusive call do not appear. The source holds several records for some structures; these can differ, active in one and inactive in another. The source made the active and inactive calls. Unless noted, the call rests on the fitted dose curve; in most records, active means well fitted curve in the direction sought with a large enough effect in the repeat runs; inconclusive means weak or mixed curves; inactive means no such curve, though single readings can be large; an effect the other way counts as inactive or inconclusive.
Experiments:
[1] = qHTS assay to identify aromatase inhibitors - cell viability counter screen (AID 743084);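 further: cells stimulated with testosterone during compound exposure; nearly all actives have a fitted effect of over 55% in size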; further: potency means the concentration at half of the fitted maximal effect
[2] = molecular target: Aryl hydrocarbon receptor (Homo sapiens) (UniProt P35869); test: qHTS assay to identify small molecule that activate the aryl hydrocarbon receptor (AhR) signaling pathway (AID 743085);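 further: HG2L7.5c1 human HepG2 liver cells with stably integrated DRE-driven firefly reporter; series mostly up to about 70 µM; nearly all actives have a fitted effect of over 15% in size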
Outline: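 A multiplexed format paired cell viability (CellTiter-Fluor fluorescence) with AhR-dependent luciferase output (ONE-Glo luminescence) in the same wells of HepG2 DRE-luc cells after 24 h compound exposure at 37C.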

[3] = qHTS assay to identify small molecule that activate the aryl hydrocarbon receptor (AhR) signaling pathway - cell viability counter screen (AID 743086); further: nearly all actives have a fitted effect of over 45% in size; further: potency means the concentration at half of the fitted maximal effect;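 on viability change, negative = cytotoxic: HepG2 liver cells carrying the AhR DRE luciferase reporter; series mostly up to about 70 µM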
Outline: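 Cytotoxicity counter screen: CellTiter-Fluor signal (30 min, 37 C) in 4000 HepG2 cells/well carrying the DRE-luciferase reporter, following 24 h compound exposure at 37 C.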

[4] = molecular target: Peroxisome proliferator-activated receptor gamma (Homo sapiens) (UniProt P37231); test: qHTS assay to identify small molecule agonists of the peroxisome proliferator-activated receptor gamma (PPARg) signaling pathway (AID 743094; active means well fitted activation curve with a large enough effect in the signal ratio in the repeat runs, not every such curve was filed as active; the % refers to the signal ratio; further: potency means the concentration at half of the fitted maximal effect)
Outline: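 Reporter activation was scored by fluorescence of cleaved LiveBLAzer B/G substrate (1 h, room temperature) in PPARg-bla HEK293H cells previously treated 17 h at 37C with DMSO-dissolved compounds.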

[5] = molecular target: Peroxisome proliferator-activated receptor gamma (Homo sapiens) (UniProt P37231); test: qHTS assay to identify small molecule antagonists of the peroxisome proliferator-activated receptor gamma (PPARg) signaling pathway (AID 743191; calls by dose curve; further: series mostly up to about 63 µM; nearly all actives have a fitted effect of over 30% in size)
Outline: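 Beta-lactamase reporter under UAS control in HEK293H PPARg-bla cells; compound treatment 17 h at 37C. Read-out: fluorescence intensity after 1 h room-temperature incubation with LiveBLAzer B/G FRET substrate.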

[6] = qHTS assay to identify small molecule antagonists of the peroxisome proliferator-activated receptor gamma (PPARg) signaling pathway - cell viability counter screen (AID 743194); further: nearly all actives have a fitted effect of over 55% in size
Outline: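 Viability was measured as CellTiter-Glo luminescence in GeneBLAzer PPARg UAS-bla HEK293H cells. These cells had been exposed 17 h at 37 C to compounds together with rosiglitazone at 50 nM final, with the beta-lactamase readout taken in the same wells.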

[7] = qHTS assay for small molecule agonists of the antioxidant response element (ARE) signaling pathway (AID 743202; active means well fitted activation curve with a large enough effect in the signal ratio in the repeat runs, not every such curve was filed as active; the % refers to the signal ratio)
Outline: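 Beta-lactamase reporter activity, read as fluorescence intensity, reflects ARE/Nrf2 pathway induction in HepG2 cells after 16 h compound exposure at 37 C; substrate loading was 2 h at room temperature.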

[8] = qHTS assay for small molecule agonists of the antioxidant response element (ARE) signaling pathway - cell viability counter screen (AID 743203; calls by dose curve; further: nearly all actives have a fitted effect of over 55% in size)
Outline: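 Viability counter screen: stably transfected ARE-bla HepG2 line, 16 hrs compound exposure at 37C/5% CO2, ATP-based CellTiter-Glo luminescence measured in the reporter wells.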

[9] = qHTS assay for small molecule activators of the heat shock response signaling pathway - cell viability counter screen (AID 743209); further: nearly all actives have a fitted effect of over 50% in size
Outline: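 Viability of HSE-bla HeLa cells is measured with CellTiter-Glo in the wells already used for the reporter read. Compound exposure lasts 5 h at 37 C, and luminescence is read after 30 min at room temperature.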

[10] = qHTS assay for small molecule activators of the heat shock response signaling pathway (AID 743210; active means well fitted activation curve with a large enough effect in the signal ratio in the repeat runs, with a control signal flat, not every such curve was filed as active; the % refers to the signal ratio;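 further: HeLa cells with beta-lactamase reporter driven by heat shock elements; series mostly up to about 63 µM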)
Outline: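 Fluorescence from a cleaved B/G FRET substrate (2.5 h, room temp) reports HSE-driven beta-lactamase in HeLa cells treated 5 h at 37 C with DMSO-dissolved compounds.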

[11] = qHTS assay to identify small molecule agonists of the peroxisome proliferator-activated receptor delta (PPARd) signaling pathway - cell viability counter screen (AID 743211); further: nearly all actives have a fitted effect of over 55% in size
Outline: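 Tox21 library compounds, delivered in DMSO, were incubated 17 h with PPARd-bla HEK293H cells; cytotoxicity was taken from CellTiter-Glo luminescence read 30 min after reagent addition.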

[12] = molecular target: Peroxisome proliferator-activated receptor delta (Homo sapiens) (UniProt Q03181); test: qHTS assay to identify small molecule agonists of the peroxisome proliferator-activated receptor delta (PPARd) signaling pathway (AID 743212; calls by dose curve;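 further: HEK293H cells with PPARd UAS beta-lactamase reporter GeneBLAzer system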)
Outline: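 Steps: seed PPARd-bla HEK293H cells; incubate 5 h, 37 C, 5% CO2; add compounds in DMSO; incubate, 37 C; add LiveBLAzer B/G FRET substrate; hold 2 h at room temperature; measure fluorescence.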

[13] = molecular target: Peroxisome proliferator-activated receptor delta (Homo sapiens) (UniProt Q03181); test: qHTS assay to identify small molecule antagonists of the peroxisome proliferator-activated receptor delta (PPARd) signaling pathway (AID 743215; active means well fitted inhibition curve with a large enough effect in the signal ratio in the repeat runs, not every such curve was filed as active; the % refers to the signal ratio;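 further: cells stimulated with agonist L165041 at 300 nM final during compound exposure; series mostly up to about 62 µM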)
Outline: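 Plated HEK293H PPARd-bla cells rested 5 h at 37 C and 5% CO2. Compound, then agonist L165041 at 300 nM final, was added; 17 h at 37 C followed. Substrate loading, 2 h room temperature, fluorescence measured.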

[14] = qHTS assay to identify small molecule agonists of the farnesoid-X-receptor (FXR) signaling pathway - cell viability counter screen (AID 743218); further: nearly all actives have a fitted effect of over 45% in size
Outline: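 Viability of FXR-bla HEK 293T cells is measured by ATP-based CellTiter-Glo luminescence following 16 h compound treatment at 37 C and a prior 2 h room-temperature beta-lactamase substrate step.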

[15] = qHTS assay to identify small molecule antagonists of the farnesoid-X-receptor (FXR) signaling pathway - cell viability counter screen (AID 743221; active means well fitted cell-killing curve with a large enough effect in the repeat runs, not every such curve was filed as active; further: nearly all actives have a fitted effect of over 50% in size)
Outline: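 Cytotoxicity is taken from ATP luminescence (CellTiter-Glo, 30 min, room temperature) in FXR-bla HEK 293T cells previously incubated 16 h at 37 C with compound and chenodeoxycholic acid at 50 uM final.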

[16] = molecular target: Vitamin D3 receptor (Homo sapiens) (UniProt P11473); test: qHTS assay to identify small molecule agonists of the vitamin D receptor (VDR) signaling pathway (AID 743222; calls by dose curve)
Outline: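 Fluorescence from cleaved LiveBLAzer B/G FRET substrate served as readout. VDR-bla cells had been treated 16 h at 37C with test compounds in DMSO, following a 4 h settling period, and substrate was loaded for 2 h at RT.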

[17] = qHTS assay to identify small molecule antagonists of the peroxisome proliferator-activated receptor delta (PPARd) signaling pathway - cell viability counter screen (AID 743213); further: nearly all actives have a fitted effect of over 50% in size
Outline: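 In this counter screen, HEK293H cells carrying a UAS-beta-lactamase reporter are co-treated with test compounds and 300 nM L165041 (final) for 17 h at 37 C; cell viability is quantified by CellTiter-Glo luminescence.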

[18] = molecular target: Vitamin D3 receptor (Homo sapiens) (UniProt P11473); test: qHTS assay to identify small molecule antagonists of the vitamin D receptor (VDR) signaling pathway (AID 743223; active means well fitted inhibition curve with a large enough effect in the signal ratio in the repeat runs, not every such curve was filed as active; the % refers to the signal ratio)
Outline: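 Quantitative HTS in VDR-bla reporter cells stimulated with 1alpha,25-dihydroxyvitamin D3, 3 nM final. Compound exposure 16 h, 37C, 5% CO2. Read-out: beta-lactamase FRET substrate fluorescence, 2 h RT.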

[19] = molecular target: Bile acid receptor (Homo sapiens) (UniProt Q96RI1); test: qHTS assay to identify small molecule antagonists of the farnesoid-X-receptor (FXR) signaling pathway (AID 743217; active means well fitted inhibition curve with a large enough effect in the signal ratio in the repeat runs, not every such curve was filed as active; the % refers to the signal ratio)
Outline: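 Screen of the Tox21 10K library in quantitative HTS format using FXR-UAS-bla HEK 293T reporter cells. Agonist chenodeoxycholic acid, 50 uM final, added with compounds; 16 h incubation at 37 °C; beta-lactamase FRET fluorescence measured.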

[20] = molecular target: Bile acid receptor (Homo sapiens) (UniProt Q96RI1); test: qHTS assay to identify small molecule agonists of the farnesoid-X-receptor (FXR) signaling pathway (AID 743220; active means well fitted activation curve with a large enough effect in the signal ratio in the repeat runs, not every such curve was filed as active; the % refers to the signal ratio)
Outline: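 FXR-UAS-bla HEK 293T cells carrying a UAS-driven beta-lactamase reporter were plated for 5 h at 37C/5% CO2, then exposed to DMSO-dissolved Tox21 10K compounds for 16 h at 37C. A LiveBLAzer B/G FRET substrate was loaded for 2 h at room temperature before fluorescence reading.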
On the % scale 0 is the no-effect control and ±100 the full control effect.

Vitamin D3 receptor (Homo sapiens), sequence (P11473 whole entry, looked up): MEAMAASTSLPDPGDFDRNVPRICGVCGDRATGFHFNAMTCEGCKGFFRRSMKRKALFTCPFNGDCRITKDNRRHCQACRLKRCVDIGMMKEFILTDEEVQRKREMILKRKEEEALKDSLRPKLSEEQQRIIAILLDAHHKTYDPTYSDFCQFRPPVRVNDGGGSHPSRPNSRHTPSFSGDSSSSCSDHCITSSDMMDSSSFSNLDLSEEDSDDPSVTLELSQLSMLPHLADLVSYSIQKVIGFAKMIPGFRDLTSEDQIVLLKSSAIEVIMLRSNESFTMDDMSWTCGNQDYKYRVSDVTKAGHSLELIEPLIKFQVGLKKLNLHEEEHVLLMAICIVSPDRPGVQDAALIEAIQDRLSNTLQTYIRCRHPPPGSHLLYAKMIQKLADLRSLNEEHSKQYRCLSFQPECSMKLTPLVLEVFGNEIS
Bile acid receptor (Homo sapiens), sequence (Q96RI1 whole entry, looked up): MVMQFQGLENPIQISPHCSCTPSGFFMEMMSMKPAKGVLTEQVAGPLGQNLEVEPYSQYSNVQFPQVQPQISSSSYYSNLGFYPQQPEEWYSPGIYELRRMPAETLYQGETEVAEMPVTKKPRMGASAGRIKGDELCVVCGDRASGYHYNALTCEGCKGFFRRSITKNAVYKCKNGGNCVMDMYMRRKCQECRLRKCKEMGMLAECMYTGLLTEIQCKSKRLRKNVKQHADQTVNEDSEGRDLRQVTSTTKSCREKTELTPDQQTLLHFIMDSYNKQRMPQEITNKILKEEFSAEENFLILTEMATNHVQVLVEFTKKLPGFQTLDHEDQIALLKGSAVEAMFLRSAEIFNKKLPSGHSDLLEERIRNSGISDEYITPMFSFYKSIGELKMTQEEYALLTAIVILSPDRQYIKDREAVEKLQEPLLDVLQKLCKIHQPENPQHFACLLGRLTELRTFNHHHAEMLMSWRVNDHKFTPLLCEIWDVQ
Aryl hydrocarbon receptor (Homo sapiens), sequence (P35869 whole entry, looked up): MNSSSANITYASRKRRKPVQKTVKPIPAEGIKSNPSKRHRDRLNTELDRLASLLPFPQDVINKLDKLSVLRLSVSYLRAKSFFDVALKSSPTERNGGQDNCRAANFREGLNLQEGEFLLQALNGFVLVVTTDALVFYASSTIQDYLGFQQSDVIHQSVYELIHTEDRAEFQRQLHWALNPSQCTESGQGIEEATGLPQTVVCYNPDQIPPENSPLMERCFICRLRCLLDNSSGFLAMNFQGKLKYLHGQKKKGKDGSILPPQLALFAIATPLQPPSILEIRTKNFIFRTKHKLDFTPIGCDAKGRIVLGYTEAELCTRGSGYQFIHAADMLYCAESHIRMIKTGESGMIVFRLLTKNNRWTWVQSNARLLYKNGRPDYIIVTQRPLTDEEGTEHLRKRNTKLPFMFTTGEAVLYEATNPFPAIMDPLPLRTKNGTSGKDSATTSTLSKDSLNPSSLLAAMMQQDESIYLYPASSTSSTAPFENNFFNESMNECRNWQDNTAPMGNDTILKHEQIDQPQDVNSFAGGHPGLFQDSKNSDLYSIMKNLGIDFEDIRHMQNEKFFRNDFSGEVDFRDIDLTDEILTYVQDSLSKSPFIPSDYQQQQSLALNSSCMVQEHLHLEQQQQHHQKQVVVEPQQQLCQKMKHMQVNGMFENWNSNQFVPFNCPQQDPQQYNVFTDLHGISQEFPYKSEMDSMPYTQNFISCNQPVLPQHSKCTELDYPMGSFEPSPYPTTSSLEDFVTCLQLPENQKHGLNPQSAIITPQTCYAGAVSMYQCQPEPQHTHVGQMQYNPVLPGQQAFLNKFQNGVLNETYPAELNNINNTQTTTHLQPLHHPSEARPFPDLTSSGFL
Peroxisome proliferator-activated receptor delta (Homo sapiens), sequence (Q03181 whole entry, looked up): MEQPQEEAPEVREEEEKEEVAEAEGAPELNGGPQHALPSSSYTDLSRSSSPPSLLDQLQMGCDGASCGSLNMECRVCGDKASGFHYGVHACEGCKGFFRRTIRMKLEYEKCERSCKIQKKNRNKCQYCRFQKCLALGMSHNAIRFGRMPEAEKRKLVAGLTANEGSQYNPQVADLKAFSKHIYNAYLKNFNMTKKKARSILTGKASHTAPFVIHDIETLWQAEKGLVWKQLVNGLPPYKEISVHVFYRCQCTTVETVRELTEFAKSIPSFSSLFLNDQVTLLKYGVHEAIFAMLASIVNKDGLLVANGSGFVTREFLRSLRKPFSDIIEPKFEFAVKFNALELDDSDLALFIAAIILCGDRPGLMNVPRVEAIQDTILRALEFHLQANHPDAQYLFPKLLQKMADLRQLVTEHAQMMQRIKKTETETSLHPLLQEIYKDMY
Peroxisome proliferator-activated receptor gamma (Homo sapiens), sequence (P37231 whole entry, looked up): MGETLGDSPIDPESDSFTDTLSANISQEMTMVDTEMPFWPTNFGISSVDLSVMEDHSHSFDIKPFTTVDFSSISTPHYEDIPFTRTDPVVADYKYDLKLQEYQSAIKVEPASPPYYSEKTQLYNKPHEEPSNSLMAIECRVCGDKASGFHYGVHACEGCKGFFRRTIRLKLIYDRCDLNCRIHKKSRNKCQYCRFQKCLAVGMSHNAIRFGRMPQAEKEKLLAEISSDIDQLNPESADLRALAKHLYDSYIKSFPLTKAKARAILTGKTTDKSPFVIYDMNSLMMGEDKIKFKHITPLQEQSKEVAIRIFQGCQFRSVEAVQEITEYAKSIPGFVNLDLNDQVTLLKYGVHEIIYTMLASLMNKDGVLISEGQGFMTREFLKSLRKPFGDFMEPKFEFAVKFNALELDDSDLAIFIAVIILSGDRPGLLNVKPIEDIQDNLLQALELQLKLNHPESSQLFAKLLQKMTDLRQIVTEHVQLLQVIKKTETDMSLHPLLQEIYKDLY

O=[N+]([O-])c1cccc(I)c1
inactive: Potency [1] | Potency [2] | Potency [3] | Potency [4] | Potency [5] | Potency [6] | Potency [7] | Potency [8] | outcome [9] | outcome [10] | Potency [11] | Potency [12] | outcome [13] | Potency [14] | Potency [15] | outcome [16]

C/C(=C(\CCO)SS/C(CCO)=C(\C)N(C=O)Cc1cnc(C)nc1N)N(C=O)Cc1cnc(C)nc1N
inactive: Potency [1] | Potency [2] | Potency [3] | Potency [4] | Potency [5] | Potency [6] | Potency [7] | Potency [8] | outcome [9] | outcome [10] | Potency [12] | Potency [17] | Potency [14] | Potency [15] | outcome [16] | outcome [18]

CCCCCCCCS
inactive: Potency [1] | Potency [2] | Potency [3] | Potency [4] | Potency [5] | Potency [6] | Potency [7] | Potency [8] | outcome [9] | outcome [10] | Potency [11] | Potency [12] | Potency [17] | outcome [13] | outcome [19] | Potency [14] | outcome [20] | Potency [15] | outcome [16] | outcome [18]

CC1=CC(=C(c2ccc(N)cc2)c2ccc(N)cc2)C=CC1=N
inactive: Potency [2] | viability change, negative = cytotoxic [3] -14.7% [at 8.47 µM] | activation [4] -4.84% [at 7.08 µM] | activity change, negative = cytotoxicity [6] -29.3% [at 5.95 µM] | viability change, negative = cytotoxic [8] -12.3% [at 8.36 µM] | activity change, negative = cytotoxicity [9] -5.14% [at 5.95 µM] | activation [10] -0.545% [at 5.95 µM] | activation [12] -0.0637% [at 5.95 µM] | viability change, negative = cytotoxic [17] -32.9% [at 6.26 µM] | ratio activity, negative = inhibition [13] -10.9% [at 6.26 µM] | viability change, negative = cytotoxic [14] -22.2% [at 5.95 µM] | activity change, negative = cytotoxicity [15] -5.62% [at 5.95 µM] | activation [16] -2.54% [at 6.01 µM]
active: Potency [1] 11.9 µM | Potency [3] 18.8 µM

O=C(OC1C[C@H]2CC[C@@H](C1)[N+]21CCCC1)C(O)(c1ccccc1)c1ccccc1 (some centres undefined)
inactive: Potency [1] | Potency [2] | Potency [3] | Potency [4] | Potency [5] | Potency [6] | Potency [7] | Potency [8] | outcome [9] | outcome [10] | Potency [11] | Potency [12] | Potency [17] | outcome [13] | Potency [14] | Potency [15] | outcome [16] | outcome [18]

Cc1ccc2c(Cl)cc(Cl)c(O)c2n1
inactive: Potency [2] | Potency [3] | Potency [5] | Potency [6] | Potency [7] | Potency [8] | outcome [9] | outcome [10] | Potency [12] | Potency [17] | Potency [15] | outcome [16] | outcome [18]
active: Potency [1] 23.7 µM | Potency [4] 9.52 µM

O=C(O)c1ccc2cc(O)ccc2c1
inactive: Potency [1] | Potency [2] | Potency [3] | Potency [4] | Potency [5] | Potency [6] | Potency [7] | Potency [8] | outcome [9] | outcome [10] | Potency [11] | Potency [12] | Potency [17] | outcome [19] | Potency [14] | outcome [20] | Potency [15] | outcome [16] | outcome [18]
